Experimental data: PubChem BioAssay (NCATS)
Where “and” joins values, the source holds several entries; their conditions need not be identical. Equal entries are not always repeated. Records with an inconclusive call do not appear. The source holds several records for some structures; these can differ, active in one and inactive in another. Calls of active or inactive are those of the source. Unless noted, calls come from the whole dose curve; as a rule, active = well fitted curve in the direction sought with a large enough effect; inconclusive = small, poorly fitted or top-dose-only effect, or another doubt; inactive = no such curve, though single readings can be large; an effect the other way counts as inactive or inconclusive.

Tests used:
[1] = AP1 Signaling Pathway (AID 357; active = well fitted curve in either direction with a large enough effect, not every such curve was filed as active;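 note: ME-180 reporter cells stimulated with EGF at its EC50 level; % is set by controls: 0 for no effect and ±100 for the full control effect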); details: ME-180 AP-1-bla reporter, EGF-induced, beta-lactamase ratio, 5 h; at 7.69 µM (top of the series) unless noted
How it was run: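 A ratiometric CCF4 readout (405 nm excitation; 460 and 530 nm emission) quantified AP-1-driven beta-lactamase in ME-180 cells after 5 h with compound and EC50 EGF; AC50 values were derived for activators and inhibitors.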

[2] = target: Cytochrome P450 1A2 (Homo sapiens) (UniProt P05177); experiment: p450-cyp1a2 (AID 410; calls by dose curve; note: potency is the fitted concentration of half-maximal effect;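 for activity change, negative = inhibition: -100% = full effect of reference inhibitor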)
How it was run: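 O-Demethylation of luciferin 6' methyl ether by human CYP1A2 is monitored as luciferase luminescence. Substrate sits at Km (100uM); enzyme is 20nM. Values are scaled to 57 uM furafylline as maximal inhibition.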

[3] = NFAT Signaling Pathway (AID 444; active = well fitted curve in either direction with a large enough effect, not every such curve was filed as active;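 note: carbachol stimulus at about its EC50 of 1 µM final; % is set by controls: 0 for no effect and ±100 for the full control effect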); details: Jurkat NFAT-bla M1, carbachol, beta-lactamase ratio, 5 h; at 7.69 µM (top of the series) unless noted
How it was run: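 Jurkat cells carrying an NFAT-driven β-lactamase reporter and co-transfected muscarinic M1 receptor were treated with compound plus carbachol (1 uM final, an EC50 level) for 5 h at 37 °C. CCF4 loading followed for 1 h at RT; 460/530 nm ratio gave %activity.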

[4] = Stat Signaling Pathway (AID 446; active = well fitted curve in either direction with a large enough effect, not every such curve was filed as active;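 note: ME-180 cervical cancer cells given 40 pM IL-6 alongside compound; SIE-controlled beta-lactamase reporter measured as 460/530 nm FRET emission ratio; % is set by controls: 0 for no effect and ±100 for the full control effect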); details: ME-180 (cervical carcinoma) SIE beta-lactamase reporter, IL-6 stimulated, 5 h
How it was run: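 Emission at 460 and 530 nm (excitation 405 nm) reports SIE-controlled beta-lactamase in ME-180 cells. Cells received compound with 40 pM IL-6 for 5 hrs at 37 C; data scaled between 300 pM IL-6 and 125 nM JAK-inhibitor controls.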

[5] = target: Glucocorticoid receptor (Homo sapiens) (UniProt P04150); experiment: GR-GFP Redistribution (AID 450;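 active = compounds whose dose series gives a full or clear partial fitted curve of increased nuclear translocation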; note: potency is the fitted concentration of half-maximal effect); details: U2OS GR-GFP nuclear translocation, laser cytometry, 2 h
[6] = target: Glucocorticoid receptor (Homo sapiens) (UniProt P04150); experiment: GR-EFC Redistribution (AID 451; calls by dose curve; note: potency is the fitted concentration of half-maximal effect); details: CHO-K1 GR-EFC translocation, beta-gal luminescence, 2 h
How it was run: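 CHO-K1 cells stably expressing nuclear-localized β-gal enzyme acceptor and GR fused C-terminally to the enzyme donor fragment; ligand-driven nuclear translocation restores β-gal by complementation. Compounds titrated up to 46 uM final, 2 h at 37 °C; luminescence read.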

[7] = target: Mitogen-activated protein kinase 10 (Mus musculus) (UniProt Q61831); experiment: JNK3 AlphaScreen Assay (AID 530; active = well fitted curve in either direction with a large enough effect, not every such curve was filed as active;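 note: kinase came from lysate of stimulated human HepG2 cells; signal reports phosphorylation of biotinylated GST-cJun 1-79 at Ser73 with 10 µM ATP; % is set by controls: 0 for no effect and ±100 for the full control effect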)
How it was run: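 Phosphorylation of biotinylated GST-cJun(1-79) at Ser73 is measured by AlphaScreen proximity luminescence. Enzyme is JNK3 in HepG2 lysates activated with interleukin-1beta and tumor necrosis factor alpha; ATP is 10 uM final.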

[8] = target: 3',5'-cyclic-AMP phosphodiesterase 4B (Homo sapiens) (UniProt Q07343); experiment: qHTS Assay for Inhibitors of PDE-IV (AID 607; active = well fitted activation curve with a large enough effect in the main read-out, with a control signal flat, not every such curve was filed as active; note: % of control where 0% means no effect)
How it was run: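 The readout is membrane depolarisation from a cAMP-sensing CNG channel, detected with a potential dye at ex 535/em 590. Cells were HEK293-derived (endogenous PDE-IV) at 1000 cells/well, titrated up to 22.9 uM final.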

[9] = qHTS Assay for Lipid Storage Modulators (AID 1519; calls by dose curve); details: Drosophila S3 cells, BODIPY lipid droplet/cell ratio, laser cytometry, cells loaded with oleic acid
How it was run: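 Cells seeded at 5,000 per well were treated with compounds over a concentration series and loaded with oleic acid (400 uM, as added). Lipid droplet fluorescence (488 nm excitation, 500-530 nm channel) was read by laser-scanning cytometry and normalized to 20 uM Triacsin C.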

[10] = target: Ubiquitin carboxyl-terminal hydrolase 1 (Homo sapiens) (UniProt O94782); experiment: Inhibitors of USP1/UAF1: Pilot qHTS (AID 504865);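 note: rhodamine fluorescence freed from ubiquitin-rhodamine substrate followed over time; top concentration of the series differs between compounds; % is set by controls: 0 for no effect and ±100 for the full control effect; nearly all actives have a fitted effect of over 35% in size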
How it was run: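 USP1/UAF1 complex (1nM) preincubated with compound 15 min at room temperature, then Ub-Rho substrate (150nM final) added. Fluorescence read kinetically at 480/540 nm, 6 reads every 60 seconds. Buffer: 50mM HEPES pH 7.8, 0.5mM EDTA, 0.1 mg/ml BSA, 1mM TCEP, 0.01% Tween-20.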

[11] = target: Luciferin 4-monooxygenase (Photinus pyralis) (UniProt P08659); experiment: Biochemical firefly luciferase enzyme assay for NPC (AID 624030);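 note: purified P. pyralis luciferase at 10 nM with luciferin and ATP substrate; 0% = DMSO and -100% = full luciferase inhibition by PTC124 control; nearly all actives have a fitted effect of over 70% in size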
How it was run: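 Counter-screen for direct inhibition of the luciferase enzyme by approved-drug library compounds, run at 10 nM enzyme in 50 mM Tris acetate (final). Luminescence was read within 5 min of enzyme-buffer addition and normalized to PTC124 versus DMSO (0%).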

[12] = qHTS profiling for inhibitors of Plasmodium falciparum proliferation (AID 504749);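 note: 0% = DMSO vehicle and full inhibition = artemisinin control; nearly all actives have a fitted effect of over 60% in size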; details: P. falciparum in erythrocytes, SYBR Green DNA, 72 h
How it was run: (§1)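 Quantitative HTS: compounds pinned into medium, infected erythrocytes added (0.3% parasitemia, 2.5% hematocrit), 72 h culture at 37 C under 5% CO2. Saponin/Triton lysis with SYBR Green I, overnight RT, then fluorescence read.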

ATS189 = experiment: as above; details: P. falciparum in erythrocytes, SYBR Green DNA, 72 h; series mostly up to 12.8 µM
How it was run: as §1

CP201 = experiment: as above; details: P. falciparum in erythrocytes, SYBR Green DNA, 72 h; series mostly up to 12.8 µM
How it was run: as §1

CP291 = experiment: as above; details: P. falciparum in erythrocytes, SYBR Green DNA, 72 h; series mostly up to 12.8 µM
How it was run: as §1

DFO2036 = experiment: as above; details: P. falciparum in erythrocytes, SYBR Green DNA, 72 h; series mostly up to 12.8 µM
How it was run: as §1

PC49 = experiment: as above; details: P. falciparum in erythrocytes, SYBR Green DNA, 72 h; series mostly up to 12.8 µM
How it was run: as §1

TAB113 = experiment: as above; details: P. falciparum in erythrocytes, SYBR Green DNA, 72 h; series mostly up to 12.8 µM
How it was run: as §1

[13] = target: Cytochrome P450 3A4 (Homo sapiens) (UniProt P08684); experiment: qHTS Assay for Activators of Cytochrome P450 3A4 (AID 885); note: nearly all actives have a fitted effect of over 65% in size
How it was run: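 Activators are scored by enhanced luminescence from CYP3A4 conversion of luciferin-PPXE (25uM, equal to KM) to luciferin, after 60 min at RT with an NADPH-regenerating system.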

[14] = at 7.69 µM (top of the series) unless noted
[15] = measured here: cell count channel max response
[16] = measured here: lipid channel max response

Chain of Ubiquitin carboxyl-terminal hydrolase 1 (Homo sapiens) (O94782 whole entry, looked up): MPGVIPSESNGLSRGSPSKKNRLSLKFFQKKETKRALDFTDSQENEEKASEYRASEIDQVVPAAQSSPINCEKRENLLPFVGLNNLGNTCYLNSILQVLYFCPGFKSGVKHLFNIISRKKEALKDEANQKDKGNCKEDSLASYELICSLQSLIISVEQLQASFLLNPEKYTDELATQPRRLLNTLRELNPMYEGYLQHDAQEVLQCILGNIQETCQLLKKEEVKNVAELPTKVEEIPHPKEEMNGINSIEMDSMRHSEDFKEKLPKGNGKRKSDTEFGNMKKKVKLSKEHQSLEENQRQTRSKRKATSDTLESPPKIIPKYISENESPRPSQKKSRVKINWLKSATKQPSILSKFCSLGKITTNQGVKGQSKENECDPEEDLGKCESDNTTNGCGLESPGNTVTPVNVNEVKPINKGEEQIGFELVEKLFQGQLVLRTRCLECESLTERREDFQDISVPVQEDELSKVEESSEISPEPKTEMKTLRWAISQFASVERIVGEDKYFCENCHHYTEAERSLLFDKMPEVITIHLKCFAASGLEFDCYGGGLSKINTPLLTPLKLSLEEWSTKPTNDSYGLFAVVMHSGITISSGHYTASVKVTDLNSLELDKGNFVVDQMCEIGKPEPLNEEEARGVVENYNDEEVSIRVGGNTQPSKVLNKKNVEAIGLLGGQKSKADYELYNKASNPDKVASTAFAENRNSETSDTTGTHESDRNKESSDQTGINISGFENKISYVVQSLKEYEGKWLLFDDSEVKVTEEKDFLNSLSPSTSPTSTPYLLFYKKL
Chain of 3',5'-cyclic-AMP phosphodiesterase 4B (Homo sapiens) (Q07343 whole entry, looked up): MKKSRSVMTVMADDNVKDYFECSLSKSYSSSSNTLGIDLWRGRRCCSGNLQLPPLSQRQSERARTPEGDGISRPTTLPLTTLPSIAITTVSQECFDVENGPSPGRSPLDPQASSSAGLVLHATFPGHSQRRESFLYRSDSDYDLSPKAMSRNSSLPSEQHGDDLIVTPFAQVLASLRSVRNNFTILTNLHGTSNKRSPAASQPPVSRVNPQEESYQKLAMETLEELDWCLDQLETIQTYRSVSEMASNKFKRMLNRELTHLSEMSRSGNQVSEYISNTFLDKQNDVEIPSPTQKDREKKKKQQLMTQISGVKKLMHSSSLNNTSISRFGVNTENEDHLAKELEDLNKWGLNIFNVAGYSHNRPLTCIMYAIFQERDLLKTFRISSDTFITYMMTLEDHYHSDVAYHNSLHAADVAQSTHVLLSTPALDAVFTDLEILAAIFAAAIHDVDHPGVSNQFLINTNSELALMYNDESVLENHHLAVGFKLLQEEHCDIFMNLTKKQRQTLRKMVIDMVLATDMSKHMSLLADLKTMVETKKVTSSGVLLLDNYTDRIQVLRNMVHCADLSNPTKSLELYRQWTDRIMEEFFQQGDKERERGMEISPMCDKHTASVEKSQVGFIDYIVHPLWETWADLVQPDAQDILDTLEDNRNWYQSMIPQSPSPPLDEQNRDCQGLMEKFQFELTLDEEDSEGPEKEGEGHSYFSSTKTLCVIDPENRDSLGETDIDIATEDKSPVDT
Chain of Glucocorticoid receptor (Homo sapiens) (P04150 whole entry, looked up, the tested form may be a part): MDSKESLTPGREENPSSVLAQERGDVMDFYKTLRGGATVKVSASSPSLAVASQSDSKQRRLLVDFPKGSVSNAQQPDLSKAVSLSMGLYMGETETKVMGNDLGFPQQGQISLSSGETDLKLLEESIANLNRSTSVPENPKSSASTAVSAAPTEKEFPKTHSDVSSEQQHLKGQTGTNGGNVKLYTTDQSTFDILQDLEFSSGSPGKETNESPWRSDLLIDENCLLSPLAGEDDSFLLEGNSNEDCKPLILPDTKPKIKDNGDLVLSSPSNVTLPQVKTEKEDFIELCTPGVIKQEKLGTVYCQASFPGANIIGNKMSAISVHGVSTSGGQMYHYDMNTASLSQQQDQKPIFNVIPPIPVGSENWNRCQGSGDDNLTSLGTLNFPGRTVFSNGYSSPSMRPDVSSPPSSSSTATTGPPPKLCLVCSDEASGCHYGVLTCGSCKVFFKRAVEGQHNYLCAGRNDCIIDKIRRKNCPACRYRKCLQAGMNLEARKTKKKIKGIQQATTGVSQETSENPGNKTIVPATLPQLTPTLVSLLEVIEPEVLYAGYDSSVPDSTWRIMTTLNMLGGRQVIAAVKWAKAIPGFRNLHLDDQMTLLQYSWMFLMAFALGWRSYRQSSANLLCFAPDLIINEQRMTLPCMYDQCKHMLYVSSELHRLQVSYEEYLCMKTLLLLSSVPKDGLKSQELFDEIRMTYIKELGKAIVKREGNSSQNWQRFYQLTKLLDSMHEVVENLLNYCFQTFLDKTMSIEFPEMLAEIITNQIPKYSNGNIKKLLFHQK
Chain of Cytochrome P450 3A4 (Homo sapiens) (P08684 whole entry, looked up): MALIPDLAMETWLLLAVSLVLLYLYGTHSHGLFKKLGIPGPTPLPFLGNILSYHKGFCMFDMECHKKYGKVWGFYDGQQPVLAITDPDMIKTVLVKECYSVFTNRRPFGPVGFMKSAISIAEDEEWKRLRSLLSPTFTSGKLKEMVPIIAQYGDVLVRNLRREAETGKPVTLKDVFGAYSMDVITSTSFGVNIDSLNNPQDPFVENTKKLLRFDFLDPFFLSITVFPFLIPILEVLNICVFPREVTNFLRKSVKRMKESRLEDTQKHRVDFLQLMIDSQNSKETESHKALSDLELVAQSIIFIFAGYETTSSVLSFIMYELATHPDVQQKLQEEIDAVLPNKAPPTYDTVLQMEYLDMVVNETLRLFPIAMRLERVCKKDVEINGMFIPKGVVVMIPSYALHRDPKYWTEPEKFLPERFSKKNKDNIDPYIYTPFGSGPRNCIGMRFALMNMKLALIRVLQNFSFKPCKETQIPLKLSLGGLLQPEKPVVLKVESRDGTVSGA
Chain of Cytochrome P450 1A2 (Homo sapiens) (P05177 whole entry, looked up): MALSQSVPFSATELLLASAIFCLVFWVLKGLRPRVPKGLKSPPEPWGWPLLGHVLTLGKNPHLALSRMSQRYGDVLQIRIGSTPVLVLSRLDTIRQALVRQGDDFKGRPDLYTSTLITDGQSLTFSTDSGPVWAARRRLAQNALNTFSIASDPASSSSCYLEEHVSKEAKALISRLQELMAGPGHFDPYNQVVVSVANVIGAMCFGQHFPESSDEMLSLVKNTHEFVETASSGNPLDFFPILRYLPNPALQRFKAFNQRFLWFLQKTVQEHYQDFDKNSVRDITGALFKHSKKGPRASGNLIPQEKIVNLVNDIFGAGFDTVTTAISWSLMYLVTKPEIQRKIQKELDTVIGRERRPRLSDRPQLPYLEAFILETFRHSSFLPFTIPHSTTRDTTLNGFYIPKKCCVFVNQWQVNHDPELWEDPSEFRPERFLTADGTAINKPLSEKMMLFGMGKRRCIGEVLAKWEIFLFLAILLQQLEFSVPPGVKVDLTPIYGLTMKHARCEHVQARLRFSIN
Chain of Luciferin 4-monooxygenase (Photinus pyralis) (P08659 whole entry, looked up): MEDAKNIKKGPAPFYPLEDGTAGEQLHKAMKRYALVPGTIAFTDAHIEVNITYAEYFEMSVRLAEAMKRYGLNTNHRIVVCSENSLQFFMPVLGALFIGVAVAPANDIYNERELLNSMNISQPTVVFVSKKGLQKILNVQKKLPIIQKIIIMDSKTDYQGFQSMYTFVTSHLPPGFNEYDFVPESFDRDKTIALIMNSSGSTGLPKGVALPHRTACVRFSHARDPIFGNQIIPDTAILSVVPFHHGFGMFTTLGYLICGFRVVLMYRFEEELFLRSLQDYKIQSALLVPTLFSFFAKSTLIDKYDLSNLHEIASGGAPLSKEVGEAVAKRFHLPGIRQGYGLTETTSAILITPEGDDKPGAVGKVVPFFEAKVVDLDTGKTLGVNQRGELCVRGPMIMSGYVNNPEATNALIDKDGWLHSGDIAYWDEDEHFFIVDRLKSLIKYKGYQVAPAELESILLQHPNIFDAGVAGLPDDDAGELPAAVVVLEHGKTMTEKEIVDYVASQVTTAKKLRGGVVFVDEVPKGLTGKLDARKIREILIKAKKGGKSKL

Structure (SMILES): O=C(O)/C=C\c1ccc(Cn2ccnc2)cc1
- activity change, negative = inhibition [1]: -4.02% [at 17.2 µM] (inactive)
- Potency [2]: 12.6 µM (active)
- activity change, negative = inhibition [3]: -0.213% [at 17.2 µM] (inactive)
- activity, negative = inhibition [4, 14]: 6.45% [at 17.2 µM] (inactive)
- Potency [5]: > 20.6 µM (inactive)
- Potency [6]: > 20.6 µM (inactive)
- Potency [7]: inactive
- Potency [8]: inactive
- activity change, negative = inhibition ([9]; at 25.7 µM (top of the series)): 0.716% (inactive)
- max response [9, 15]: -6.14%
- max response [9, 16]: -3.7%
- Potency [10]: inactive
- outcome [11]: inactive
- activity, negative = inhibition ([12]; at 12.8 µM (top of the series), parasite line A): 2.69% (inactive)
- activity, negative = inhibition ([12]; at 12.8 µM (top of the series), parasite line B): -5.94% (inactive)
- Potency (ATS189): inactive
- Potency (CP201): inactive
- Potency (CP291): inactive
- Potency (DFO2036): inactive
- Potency (PC49): inactive
- Potency (TAB113): inactive

Structure (SMILES): COc1c2ccoc2nc2c(OC)c(OC[C@H](O)C(C)(C)O)ccc12
- activity change, negative = inhibition [1]: 1.86% [at 17.2 µM] (inactive)
- Potency [2]: 10 µM (active) and 25.1 µM (active)
- activity change, negative = inhibition [3]: 15.7% [at 17.2 µM] (inactive)
- activity, negative = inhibition [4, 14]: -10.7% [at 17.2 µM] (inactive)
- Potency [5]: > 20.6 µM (inactive) and > 46 µM (inactive)
- Potency [6]: > 20.6 µM (inactive) and > 46 µM (inactive)
- Potency [7]: inactive
- Potency [8]: inactive
- Potency [13]: inactive
- activity change, negative = inhibition ([9]; at 25.7 µM (top of the series)): -1.84% (inactive)
- max response [9, 15]: -8.76%
- max response [9, 16]: -11%
- Potency [10]: inactive

Structure (SMILES): O[C@@](CCN1CCCCC1)(c1ccccc1)C1CCCCC1
- Potency [2]: inactive
- activity, negative = inhibition ([4]; at 17.2 µM (top of the series)): -9.32% (inactive)
- activity, negative = inhibition ([4]; at 38 µM (top of the series)): 15.1% (inactive)
- Potency [7]: inactive
- Potency [8]: inactive
- Potency [13]: inactive
- activity change, negative = inhibition ([9]; at 25.7 µM (top of the series)): -1.35% (inactive)
- max response [9, 15]: -17.3%
- max response [9, 16]: -19.7%

Structure (SMILES): CO/N=C(/C(=O)NC1C(=O)N2C(C(=O)O)=C(CSc3nc(=O)c(O)nn3C)CSC12)c1csc(N)n1 (configuration not stated)
- activity change, negative = inhibition ([9]; at 57.5 µM (top of the series)): 7.84% (inactive) and 13.9% (inactive)
- max response [9, 15]: 7.61% and 7.25%
- max response [9, 16]: 18.4% and 25.1%
- Potency [10]: inactive
- outcome [11]: inactive
- activity, negative = inhibition ([12]; at 28.7 µM (top of the series), parasite line A): 11.8% (inactive)
- activity, negative = inhibition ([12]; at 28.7 µM (top of the series), parasite line B): 6.03% (inactive)
- Potency (ATS189): inactive
- Potency (CP201): inactive
- Potency (CP291): inactive
- Potency (DFO2036): inactive
- Potency (PC49): inactive
- Potency (TAB113): inactive

Structure (SMILES): CC1CC2C3CCC4=CC(=O)C=C[C@@]4(C)[C@]3(F)C(O)C[C@]2(C)[C@]1(O)C(=O)CO (some centres not stated)
- activity change, negative = inhibition ([9]; at 57.5 µM (top of the series)): -0.857% (inactive) and 2.9% (inactive)
- max response [9, 15]: 20% and 4.4%
- max response [9, 16]: 23.5% and 9.45%
- Potency [10]: inactive

Structure (SMILES): CC(C)COC[C@H](CN(Cc1ccccc1)c1ccccc1)N1CCCC1
- activity change, negative = inhibition [1]: 15.1% [at 38 µM] (inactive)
- Potency [2]: inactive and 12.6 µM (active)
- activity change, negative = inhibition [3]: -5.29% [at 38 µM] (inactive)
- Potency [5]: > 46 µM (inactive) and > 20.6 µM (inactive)
- Potency [6]: > 46 µM (inactive) and > 20.6 µM (inactive)
- Potency [7]: inactive
- Potency [8]: inactive
- Potency [13]: inactive
- activity change, negative = inhibition ([9]; at 25.7 µM (top of the series)): -12.4% (inactive)
- max response [9, 15]: -16.9%
- max response [9, 16]: -26.5%
- Potency [10]: inactive
